# Sampled rows, rich in hits. Any-hit rate of the full collection: about 19%.
# DT40 TDP1 CPT: growth inhibition of DT40 Tdp1-/-;hTDP1 cells with camptothecin (screen for TDP1 inhibitors); chicken DT40 Tdp1-/-;hTDP1 cells + 20 nM CPT, ATP luminescence, 48 h; Potency, µM (doses to about 46.2 µM), actives largely listed as inhibitors; 420,000 compounds, 12% hits; note: nearly all actives have a fitted effect of over 55% in size
#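 Chicken DT40 Tdp1-/- cells complemented with human TDP1, 400 cells/well, exposed to compounds plus 20 nM camptothecin for at least 48 h at 37 C; viability read as ATP content by CellTiter-Glo luminescence.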
# IL1B secr inh: inhibitors of inflammasome signaling (IL-1 beta secretion). THP-1 LPS/ATP IL-1B secretion, AlphaLISA, 16 h; active compounds read low. activity change, % at 57.5 µM. 360,000 compounds, 4.7% hits; in the data active = activity change below about -50%; inconclusive = mostly about -30% to -49%
#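 Secreted IL-1B measured by AlphaLISA bead assay after 16 h compound exposure of THP-1 cells; compounds (final up to 57.5 uM) added 1 h before LPS (250 ng/mL) and ATP (1.25 mM) stimulation; lower signal means less secretion.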
# HepG2 tox: counter-screen for TGF-b inhibitors: cytotoxicity in HepG2 cells; HepG2 CAGA-GFP viability, ATP luminescence, 18 h; Potency, µM (highest dose often 46.1 µM), actives largely listed as cytotoxic; 410,000 compounds, 0.76% hits; AID 588856
#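 CellTiter-Glo luminescence gave cytotoxicity after 18 hours at 37 degrees C. The cells were HepG2 CAGA-GFP in 1% FBS DMEM, stimulated with 500 pg/mL TGF-beta after compound addition. %Activity was normalised to no-cell wells (complete cell-killing) and DMSO (no toxicity), and curves were fitted and classified.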
# TDP1 block: TDP1 (human) enzyme inhibition | 350,000 compounds, 0.28% hits | AID 485290 | recombinant TDP1, AlphaScreen DNA substrate cleavage | Q9NUW8 | Potency, µM (doses to about 130 µM), actives largely listed as inhibitors; note: nearly all actives have a fitted effect of over 40% in size
# Target sequence (Q9NUW8 whole entry, looked up): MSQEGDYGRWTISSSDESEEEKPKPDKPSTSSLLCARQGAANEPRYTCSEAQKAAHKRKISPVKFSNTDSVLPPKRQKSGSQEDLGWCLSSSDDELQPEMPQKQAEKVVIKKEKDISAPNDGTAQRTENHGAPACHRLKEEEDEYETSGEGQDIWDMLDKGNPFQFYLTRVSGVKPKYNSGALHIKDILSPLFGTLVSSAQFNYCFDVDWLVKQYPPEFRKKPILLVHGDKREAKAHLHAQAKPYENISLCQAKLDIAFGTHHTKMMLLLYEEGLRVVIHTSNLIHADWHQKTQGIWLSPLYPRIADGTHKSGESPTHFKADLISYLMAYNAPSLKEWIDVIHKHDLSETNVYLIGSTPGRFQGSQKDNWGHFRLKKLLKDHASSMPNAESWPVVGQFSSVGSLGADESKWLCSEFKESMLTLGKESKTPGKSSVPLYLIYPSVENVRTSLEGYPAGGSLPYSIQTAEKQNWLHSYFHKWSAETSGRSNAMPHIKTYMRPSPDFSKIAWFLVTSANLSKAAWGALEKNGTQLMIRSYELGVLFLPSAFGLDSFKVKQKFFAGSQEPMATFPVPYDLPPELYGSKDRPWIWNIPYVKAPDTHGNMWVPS
#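 Recombinant human Tdp1 (E. coli-expressed, 1 nM final) preincubated with compounds 15 min at room temperature, then 5'-biotin/3'-phosphotyrosine-FITC DNA substrate (15 nM final) added for 5 min. AlphaScreen beads (10 ug/ml final) added 10 min; cleavage lowers signal.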
# TDP1 cell noCPT: qHTS for Inhibitors of human tyrosyl-DNA phosphodiesterase 1 (TDP1): qHTS in cells in absence of CPT; DT40 Tdp1-/- hTDP1 cells, no CPT, ATP luminescence, 48 h; 420,000 compounds, 15% hits; Potency, µM (top dose mostly 46.2 µM), actives largely listed as inhibitors; note: nearly all actives have a fitted effect of over 55% in size
#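 Stably hTDP1-transfected Tdp1-null chicken DT40 cells were treated with library compounds minus camptothecin and grown for at least 48 hr at 37 °C, after which cellular ATP was quantified by luminescence.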
# TGFb SMAD3 inh: blocks TGF-b signaling; HepG2 CAGA-GFP TGF-b/SMAD3 reporter, GFP fluorescence, 18 h; TGF-beta stimulated, 500 pg/mL final; Potency, µM (series often up to 46.1 µM), most hits filed as inhibitors; 410,000 compounds, 1.2% hits; note: nearly all actives have a fitted effect of over 65% in size
#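 Per well, imaged GFP fluorescence of HEPG2 CAGA-GFP cells gives the signal; cells get compound, then TGF-beta (500 pg/mL final), 18 h at 37 degrees C; %Activity versus -TGF-beta and +DMSO controls.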
# Numbers stand for hits; i = inactive; ? = inconclusive; nt = no result shown; [ ] = another dose, or the depositor's remark. Unless noted, calls come from the whole dose curve; as a rule, active = well fitted curve in the direction sought with a large enough effect; inconclusive = small, poorly fitted or top-dose-only effect, or another doubt; inactive = no such curve, though single readings can be large; an effect the other way counts as inactive or inconclusive.
SMILES,DT40 TDP1 CPT,IL1B secr inh,HepG2 tox,TDP1 block,TDP1 cell noCPT,TGFb SMAD3 inh
Cc1ccc(NC(=O)CCN2CC(C)OC(C)C2)cc1C (centres undefined),i,i,i,nt,i,i
Cc1ccc(S(=O)(=O)Nc2ccccc2F)cc1C(=O)N1CCN(c2ccccc2O)CC1,i,i,i,i,i,i
CNC(=O)CSc1nc2cc(S(=O)(=O)Nc3ccccc3OC)ccc2o1,i,i,i,i,i,i
Cc1ccc(S(=O)(=O)N2CCCCC2CCNC(=O)C(=O)Nc2ccccc2F)cc1 (centres undefined),6.5µM,i,i,i,5.8µM,i
COc1cccc(CNC(=O)c2ccc(NC(=O)N3CC(C)Sc4ccccc43)cc2)c1 (centres undefined),18.4µM,nt,i,i,14.6µM,?
CCOc1ccc(S(=O)(=O)NCCC(=O)N2CC=C(c3ccccc3)CC2)cc1,?,i,i,i,11.6µM,?
Cc1ccc(CNC(=O)C(=O)NCC(c2ccc3c(c2)OCO3)N2CCOCC2)cc1 (centres undefined),i,nt,i,i,i,i
COc1cc(C#Cc2ccc3cc(C(C)(C)O)oc(=O)c3c2)cc(OC)c1,?,i,i,i,?,i
CCc1c2c(nc3cccc(OC)c13)OC(CC)C2 (centres undefined),nt,nt,nt,i,nt,nt
COc1cc(-c2cc(C(=O)NCc3ccc(S(N)(=O)=O)cc3)c3ccccc3n2)cc(OC)c1OC,?,-61.8,i,i,?,i
CC1=C(C(=O)Nc2ccccc2C)C(c2cccs2)n2nc(SCc3ccccc3)nc2N1 (centres undefined),21µM,nt,i,i,21µM,?
COC(=O)c1ccc(Cn2nnc3c(=O)[nH]c(C4CCCN(S(=O)(=O)c5cccc(Cl)c5)C4)nc32)cc1 (centres undefined),?,i,i,i,?,i
CC(/C=N/NC(=O)c1cc(-c2ccccc2)nc2ccccc12)=C\c1ccco1,2.31µM,i,i,i,0.731µM,?
CCc1ccc(CNC(=O)CCCN2C(=O)CCn3nc(-c4cccn4C)cc32)cc1,?,nt,i,i,i,i
O=C(NCc1cccnc1)Nc1cccc([N+](=O)[O-])c1,i,i,i,i,i,i
Clc1cccc(-c2nc(NCCCN3CCOCC3)c3ccccc3n2)c1,?,?,i,i,23µM,?
Cc1cccc(OCC(=O)Nc2ccc(N3CCN(C(=O)c4ccccc4)CC3)cc2)c1C,?,i,i,i,?,i
O=C(COc1ccc(F)cc1)Nc1ccccc1C(=O)OCc1cc(=O)n2ccsc2n1,i,nt,i,i,i,i
CCN(Cc1ccccc1)C(=O)CCc1nc(-c2ccc(C)cc2)no1,29µM,i,i,i,23µM,i
CN(Cc1ccccc1)C(=O)COC(=O)c1ccc(Cl)cc1N,10.3µM,i,i,i,?,i
Cc1nn(-c2ccc(Cl)cc2)c2nc(-c3cccnc3)cc(C(F)(F)F)c12,i,nt,i,i,i,i
N#CC1=C(N)Oc2n[nH]c(-c3cccs3)c2C1c1ccccc1C(=O)O (centres undefined),i,i,i,i,i,i
O=C1CCN(S(=O)(=O)c2ccccc2)C2CCCCC12 (centres undefined),i,i,i,i,?,?
Cc1cc(C)nc(SCC(=O)Nc2ncc(Cc3cccc(Cl)c3Cl)s2)n1,23.1µM,i,i,i,18.4µM,i
N#Cc1ccc(-c2nc3c4ccccc4ccn3c2Cc2cccc(Cl)c2)cc1,16µM,i,i,nt,18µM,?
SMILES,DT40 TDP1 CPT,IL1B secr inh,HepG2 tox,TDP1 block,TDP1 cell noCPT,TGFb SMAD3 inh
COc1ccccc1-n1c(/C=C/c2c(C)n(C)c3ccccc23)nc2ccccc2c1=O,?,nt,i,i[12.3 µM],3.7µM,?
CCOCCCNC(=O)c1ccc(OC)c(OC2CCN(C(C)C)CC2)c1,i,i,i,nt,i,i
N#C/C(=C/c1ccc(N2CCOCC2)o1)c1nc2ccccc2[nH]1,?,i,i,i,?,i
CC(C)C[C@H](NC(=O)Nc1ccc2c(c1)OCCO2)C(=O)O,i,i,i,nt,i,i
O=C(c1cnccn1)N1CCC2(CC1)CN(c1ccncc1)C2,i,nt,nt,nt,i,nt
CCC1=C(c2ccc(C)cc2)S(=O)(=O)N=C1N1CCC(C(=O)NCc2ccc(C)cc2)CC1,?,nt,i,i,?,?
Cc1ccc2nc(Cl)c3cc(C(=O)N4CCCCC4)sc3c2c1,?,nt,i,i,i,i
O=C(Cc1ccc(S(=O)(=O)N2CCOCC2)s1)N1CCN(S(=O)(=O)c2ccccc2F)CC1,i,i,i,nt,i,i
COc1ccc(N2CCN(C(=O)C3CCN(S(=O)(=O)c4cccs4)CC3)CC2)cc1,?,i,i,i,23.1µM,?
C=C(/C=C/c1ccc(N(C)C)cc1)c1nc2ccccc2s1,0.089µM,nt,i,nt,0.11µM,i
COc1cccc(/C=N/NC(=O)c2ccc(-c3ccccc3)cc2)c1O,5.17µM,i,i,i,4.61µM,?
O=C1c2ccccc2C(=O)N1CCCCN(C(=O)c1ccc(Cl)s1)c1ccc(Cl)cc1,?,i,i,i,20.6µM,i
Cc1cccc(C)c1NC(=O)Cn1cc(S(=O)(=O)Cc2ccc(F)cc2)c2ccccc21,?,nt,i,i,i,i
O=[N+]([O-])c1cc(CN2CCOCC2)c2cccnc2c1O,?,i,i,i,?,i
O=C(N/N=C/c1c(Cl)cccc1Cl)c1n[nH]c2c1CCCC2,23µM,i,i,i,12µM,i
Cc1nc(-c2ccc(Cl)cc2)sc1CCNC(=O)c1cccs1,?,nt,i,i,?,?
CCOC(=O)C1=C(N)n2c(s/c(=C\c3cccs3)c2=O)=C(C(=O)OCC)C1c1cccs1 (centres undefined),4.11µM,i,i,i,6.51µM,?
COc1ccc(C=NNC(=O)CCCC(=O)NN=Cc2ccc(OC)c(O)c2)cc1O,i,i,i,nt,i,i
CCC1CCCCN1C(=O)CSc1nc(-c2ccc(OC)cc2)cc(C(F)(F)F)n1 (centres undefined),23µM,nt,i,i,9.2µM,?
C=CC(C)(C)c1[nH]c2ccccc2c1C1=C(O)C(=O)C(c2c[nH]c3c(CC=C(C)C)cccc23)=C(O)C1=O,13µM,nt,nt,?,13µM,nt
Cc1ccccc1OCC(=O)Nc1ccc(N2CCN(C)CC2)c(Cl)c1,?,?,i,i[0.0935 µM],15µM,i
CCc1nc2ccc(C(=O)Nc3ccc(NC(C)=O)cc3)cn2c1N(C)CCC(C)C,?,i,i,nt,21µM,?
COc1ccc(NC(=O)CSc2ccccn2)cc1OC,i,i,i,i,i,i

# Assay outcomes (PubChem)
